Consider seven molecules from ChEMBL document CHEMBL2218924, “A broad activity screen in support of a chemogenomic map for kinase signalling research and drug discovery” (Biochem J, 2013).

Experiment [1] concerns the target ALK tyrosine kinase receptor (Homo sapiens) (UniProt Q9UM73). The conditions noted are these: at 10 µM.
Experiment [2] deals with T1, Activin receptor type-1B (Homo sapiens) (UniProt P36896).
T1 sequence (whole entry): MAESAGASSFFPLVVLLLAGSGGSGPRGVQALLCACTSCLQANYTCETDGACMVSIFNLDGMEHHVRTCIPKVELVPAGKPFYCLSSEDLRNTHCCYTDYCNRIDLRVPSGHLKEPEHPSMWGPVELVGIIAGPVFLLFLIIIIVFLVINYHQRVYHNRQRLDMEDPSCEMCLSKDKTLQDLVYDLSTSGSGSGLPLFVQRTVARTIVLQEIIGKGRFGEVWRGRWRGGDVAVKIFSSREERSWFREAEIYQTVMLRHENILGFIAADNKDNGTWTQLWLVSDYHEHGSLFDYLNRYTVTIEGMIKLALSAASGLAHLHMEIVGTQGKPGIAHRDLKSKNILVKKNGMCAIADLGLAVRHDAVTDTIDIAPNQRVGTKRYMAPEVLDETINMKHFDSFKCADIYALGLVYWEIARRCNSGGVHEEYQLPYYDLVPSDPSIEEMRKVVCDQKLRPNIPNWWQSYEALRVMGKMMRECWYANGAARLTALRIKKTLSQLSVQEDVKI
The conditions noted are these: at 1 µM.

Experiment [3] concerns the target T2, AMP-activated protein kinase (AMPK) alpha-1/beta-1/gamma-1 (Homo sapiens) (UniProt P54619+Q9Y478+Q13131). The conditions noted are these: at 1 µM.
Experiment [4] addresses T2, AMP-activated protein kinase (AMPK) alpha-1/beta-1/gamma-1 (Homo sapiens). The conditions noted are these: at 10 µM.
For experiment [5], the target named is T3, AMP-activated protein kinase, AMPK (Homo sapiens) (UniProt P54646+O43741+P54619+Q9UGJ0+Q9Y478+Q13131+Q9UGI9). To be noted: at 1 µM.
The target in experiment [6] is T3, AMP-activated protein kinase, AMPK (Homo sapiens). To be noted: at 10 µM.
In experiment [7] the target is T4, NUAK family SNF1-like kinase 1 (Homo sapiens) (UniProt O60285).
T4 sequence (whole entry): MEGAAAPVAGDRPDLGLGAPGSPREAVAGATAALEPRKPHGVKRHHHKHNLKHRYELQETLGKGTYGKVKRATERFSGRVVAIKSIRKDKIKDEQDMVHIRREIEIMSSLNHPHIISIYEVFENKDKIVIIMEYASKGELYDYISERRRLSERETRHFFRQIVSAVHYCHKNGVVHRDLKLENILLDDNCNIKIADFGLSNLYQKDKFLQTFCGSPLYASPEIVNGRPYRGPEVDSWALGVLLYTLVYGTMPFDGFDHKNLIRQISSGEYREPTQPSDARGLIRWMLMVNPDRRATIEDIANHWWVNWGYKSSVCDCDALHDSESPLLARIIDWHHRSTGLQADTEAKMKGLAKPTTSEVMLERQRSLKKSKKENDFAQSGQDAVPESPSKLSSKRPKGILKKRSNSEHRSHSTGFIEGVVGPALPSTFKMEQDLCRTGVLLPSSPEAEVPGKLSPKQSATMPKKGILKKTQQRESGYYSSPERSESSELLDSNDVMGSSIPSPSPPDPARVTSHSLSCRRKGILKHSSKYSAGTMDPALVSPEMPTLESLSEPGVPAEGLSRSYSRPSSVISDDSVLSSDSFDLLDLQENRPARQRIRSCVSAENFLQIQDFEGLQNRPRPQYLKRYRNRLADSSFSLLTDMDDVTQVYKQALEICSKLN
To be noted: at 1 µM.

The target of experiment [8] is T4, NUAK family SNF1-like kinase 1 (Homo sapiens). The conditions noted are these: at 10 µM.
For experiment [9], the target named is Platelet-derived growth factor receptor alpha (Homo sapiens) (UniProt P16234). The conditions noted are these: at 1 µM.
Experiment [10] shares this target. To be noted: at 10 µM.
Experiment [11] concerns the target Platelet-derived growth factor receptor beta (Homo sapiens) (UniProt P09619). The conditions noted are these: at 1 µM.
Experiment [12] has the same target. The conditions noted are these: at 10 µM.
Experiment [13] addresses T5, 3-phosphoinositide-dependent protein kinase 1 (Homo sapiens) (UniProt O15530).
T5 sequence (whole entry): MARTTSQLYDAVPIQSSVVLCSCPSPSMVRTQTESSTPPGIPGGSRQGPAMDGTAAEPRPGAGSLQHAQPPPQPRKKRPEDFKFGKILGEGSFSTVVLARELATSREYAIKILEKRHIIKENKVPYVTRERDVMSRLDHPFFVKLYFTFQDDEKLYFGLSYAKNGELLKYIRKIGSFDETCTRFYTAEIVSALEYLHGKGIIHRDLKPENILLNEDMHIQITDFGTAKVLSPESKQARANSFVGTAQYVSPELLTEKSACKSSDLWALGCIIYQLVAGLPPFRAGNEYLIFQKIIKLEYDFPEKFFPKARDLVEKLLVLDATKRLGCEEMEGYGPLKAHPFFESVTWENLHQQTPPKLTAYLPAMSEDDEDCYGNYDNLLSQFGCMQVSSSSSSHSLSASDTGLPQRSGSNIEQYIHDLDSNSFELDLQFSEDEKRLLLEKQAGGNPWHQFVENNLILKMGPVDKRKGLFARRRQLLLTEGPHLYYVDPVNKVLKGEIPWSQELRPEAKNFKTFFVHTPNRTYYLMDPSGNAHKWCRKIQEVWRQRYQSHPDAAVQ
To be noted: at 1 µM.

Experiment [14] addresses T5, 3-phosphoinositide-dependent protein kinase 1 (Homo sapiens). The conditions noted are these: at 10 µM.
The target of experiment [15] is cAMP-dependent protein kinase catalytic subunit alpha (Homo sapiens) (UniProt P17612). The conditions noted are these: at 1 µM.
In experiment [16] the target is T1, Activin receptor type-1B (Homo sapiens). The conditions noted are these: at 10 µM.
The target of experiment [17] is T6, Mitogen-activated protein kinase kinase kinase 5 (Homo sapiens) (UniProt Q99683).
T6 sequence (whole entry): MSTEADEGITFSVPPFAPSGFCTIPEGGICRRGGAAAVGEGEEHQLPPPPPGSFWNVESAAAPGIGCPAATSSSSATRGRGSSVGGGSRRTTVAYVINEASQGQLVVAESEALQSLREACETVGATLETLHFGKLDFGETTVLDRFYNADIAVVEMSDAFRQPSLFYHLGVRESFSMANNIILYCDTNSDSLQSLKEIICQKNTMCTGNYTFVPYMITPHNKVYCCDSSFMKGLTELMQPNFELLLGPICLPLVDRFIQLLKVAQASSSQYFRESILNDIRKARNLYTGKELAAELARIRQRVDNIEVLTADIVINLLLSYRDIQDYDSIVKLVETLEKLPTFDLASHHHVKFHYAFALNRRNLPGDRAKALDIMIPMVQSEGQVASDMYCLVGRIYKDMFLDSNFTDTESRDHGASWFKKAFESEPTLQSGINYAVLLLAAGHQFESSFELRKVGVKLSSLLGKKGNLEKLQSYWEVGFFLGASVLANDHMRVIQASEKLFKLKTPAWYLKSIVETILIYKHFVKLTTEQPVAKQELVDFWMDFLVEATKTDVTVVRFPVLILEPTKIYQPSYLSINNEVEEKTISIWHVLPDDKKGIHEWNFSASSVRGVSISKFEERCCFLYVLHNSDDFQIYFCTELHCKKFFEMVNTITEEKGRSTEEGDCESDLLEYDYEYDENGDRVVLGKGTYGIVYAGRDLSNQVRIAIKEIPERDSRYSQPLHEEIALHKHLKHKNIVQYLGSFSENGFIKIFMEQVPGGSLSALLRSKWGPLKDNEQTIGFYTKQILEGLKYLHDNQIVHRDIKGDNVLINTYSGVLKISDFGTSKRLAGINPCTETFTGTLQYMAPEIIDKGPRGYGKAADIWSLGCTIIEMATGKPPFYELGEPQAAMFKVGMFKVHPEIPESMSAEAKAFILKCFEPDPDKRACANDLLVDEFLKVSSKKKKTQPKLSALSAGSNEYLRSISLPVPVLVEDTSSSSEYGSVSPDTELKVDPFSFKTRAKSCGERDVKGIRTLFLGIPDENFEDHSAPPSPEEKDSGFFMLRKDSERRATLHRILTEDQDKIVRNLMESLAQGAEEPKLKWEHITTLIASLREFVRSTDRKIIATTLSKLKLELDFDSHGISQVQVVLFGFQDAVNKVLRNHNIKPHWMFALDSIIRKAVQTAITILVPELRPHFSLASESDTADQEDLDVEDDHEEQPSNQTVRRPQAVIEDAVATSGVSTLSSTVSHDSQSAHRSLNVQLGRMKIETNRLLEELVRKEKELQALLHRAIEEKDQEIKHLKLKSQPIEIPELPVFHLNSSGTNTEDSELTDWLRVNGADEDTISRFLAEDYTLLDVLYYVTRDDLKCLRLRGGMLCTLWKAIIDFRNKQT
The conditions noted are these: at 1 µM.

The target in experiment [18] is cAMP-dependent protein kinase catalytic subunit alpha (Homo sapiens) (UniProt P17612). To be noted: at 10 µM.
The target of experiment [19] is RAC-gamma serine/threonine-protein kinase (Homo sapiens) (UniProt Q9Y243). To be noted: at 1 µM.
For experiment [20] the target is unchanged. The conditions noted are these: at 10 µM.

Sequence of RAC-gamma serine/threonine-protein kinase (Homo sapiens) (Q9Y243 whole entry): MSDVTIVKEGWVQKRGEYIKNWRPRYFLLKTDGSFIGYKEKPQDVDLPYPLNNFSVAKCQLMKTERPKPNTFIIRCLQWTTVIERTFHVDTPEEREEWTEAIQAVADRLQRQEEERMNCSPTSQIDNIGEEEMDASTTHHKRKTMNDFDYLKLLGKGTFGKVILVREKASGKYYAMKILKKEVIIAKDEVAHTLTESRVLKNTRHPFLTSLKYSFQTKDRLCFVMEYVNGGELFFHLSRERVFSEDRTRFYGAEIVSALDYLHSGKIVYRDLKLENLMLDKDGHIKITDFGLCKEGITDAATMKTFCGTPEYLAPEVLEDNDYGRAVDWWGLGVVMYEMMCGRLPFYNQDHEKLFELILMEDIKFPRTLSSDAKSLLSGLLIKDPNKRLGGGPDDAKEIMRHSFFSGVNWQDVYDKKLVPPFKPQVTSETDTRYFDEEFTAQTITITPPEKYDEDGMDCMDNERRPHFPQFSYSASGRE
Sequence of ALK tyrosine kinase receptor (Homo sapiens) (Q9UM73 19-1620 limits assumed): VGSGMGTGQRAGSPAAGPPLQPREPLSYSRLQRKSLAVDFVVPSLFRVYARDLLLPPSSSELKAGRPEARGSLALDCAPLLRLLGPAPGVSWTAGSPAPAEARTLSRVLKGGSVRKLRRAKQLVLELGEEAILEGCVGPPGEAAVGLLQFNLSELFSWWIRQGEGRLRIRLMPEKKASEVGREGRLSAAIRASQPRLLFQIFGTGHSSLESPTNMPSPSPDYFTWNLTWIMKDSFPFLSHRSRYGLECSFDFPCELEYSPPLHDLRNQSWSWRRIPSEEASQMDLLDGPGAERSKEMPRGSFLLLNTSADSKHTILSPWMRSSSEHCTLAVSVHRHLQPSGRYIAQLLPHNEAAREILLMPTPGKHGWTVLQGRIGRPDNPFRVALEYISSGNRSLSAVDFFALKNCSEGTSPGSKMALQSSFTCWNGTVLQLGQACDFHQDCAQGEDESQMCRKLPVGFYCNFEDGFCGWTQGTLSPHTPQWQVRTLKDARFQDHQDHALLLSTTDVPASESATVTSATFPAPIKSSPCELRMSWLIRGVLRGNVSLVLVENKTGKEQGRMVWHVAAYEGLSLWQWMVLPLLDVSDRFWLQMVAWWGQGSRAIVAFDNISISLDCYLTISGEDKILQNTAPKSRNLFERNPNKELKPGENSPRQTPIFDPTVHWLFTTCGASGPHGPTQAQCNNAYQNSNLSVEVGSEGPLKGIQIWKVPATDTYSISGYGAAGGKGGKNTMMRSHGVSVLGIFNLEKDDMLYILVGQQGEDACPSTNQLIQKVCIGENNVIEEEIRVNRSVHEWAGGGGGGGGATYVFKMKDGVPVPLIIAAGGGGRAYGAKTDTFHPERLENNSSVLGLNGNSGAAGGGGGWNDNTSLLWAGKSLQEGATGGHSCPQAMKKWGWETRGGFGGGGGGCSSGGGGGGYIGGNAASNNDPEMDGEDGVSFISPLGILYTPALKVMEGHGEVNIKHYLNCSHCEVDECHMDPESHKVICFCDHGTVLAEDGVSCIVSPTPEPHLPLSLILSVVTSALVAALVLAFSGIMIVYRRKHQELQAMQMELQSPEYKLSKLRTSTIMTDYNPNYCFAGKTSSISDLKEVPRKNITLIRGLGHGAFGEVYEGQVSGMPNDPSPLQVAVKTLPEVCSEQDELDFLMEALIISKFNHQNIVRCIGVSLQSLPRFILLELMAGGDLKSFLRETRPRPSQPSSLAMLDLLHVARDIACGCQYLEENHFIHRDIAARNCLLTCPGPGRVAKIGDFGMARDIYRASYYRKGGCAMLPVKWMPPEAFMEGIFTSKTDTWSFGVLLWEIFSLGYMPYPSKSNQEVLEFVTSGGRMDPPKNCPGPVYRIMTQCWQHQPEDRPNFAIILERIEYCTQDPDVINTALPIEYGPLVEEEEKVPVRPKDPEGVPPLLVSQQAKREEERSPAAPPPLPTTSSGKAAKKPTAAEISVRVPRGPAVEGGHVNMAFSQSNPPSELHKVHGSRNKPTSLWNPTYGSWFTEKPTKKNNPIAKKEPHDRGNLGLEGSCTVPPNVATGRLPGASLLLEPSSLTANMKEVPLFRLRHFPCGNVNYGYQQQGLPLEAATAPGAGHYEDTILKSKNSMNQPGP
T2 sequence (P54619 whole entry): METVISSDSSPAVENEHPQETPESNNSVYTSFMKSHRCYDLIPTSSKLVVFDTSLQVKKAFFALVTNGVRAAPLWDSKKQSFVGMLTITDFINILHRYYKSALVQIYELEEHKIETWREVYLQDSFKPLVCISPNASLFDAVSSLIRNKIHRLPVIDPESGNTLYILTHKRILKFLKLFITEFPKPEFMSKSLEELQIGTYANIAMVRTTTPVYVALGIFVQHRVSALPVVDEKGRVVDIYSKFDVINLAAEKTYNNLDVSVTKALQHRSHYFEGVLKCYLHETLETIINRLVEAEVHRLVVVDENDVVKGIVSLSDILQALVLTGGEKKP
T2 sequence (Q13131 whole entry partner): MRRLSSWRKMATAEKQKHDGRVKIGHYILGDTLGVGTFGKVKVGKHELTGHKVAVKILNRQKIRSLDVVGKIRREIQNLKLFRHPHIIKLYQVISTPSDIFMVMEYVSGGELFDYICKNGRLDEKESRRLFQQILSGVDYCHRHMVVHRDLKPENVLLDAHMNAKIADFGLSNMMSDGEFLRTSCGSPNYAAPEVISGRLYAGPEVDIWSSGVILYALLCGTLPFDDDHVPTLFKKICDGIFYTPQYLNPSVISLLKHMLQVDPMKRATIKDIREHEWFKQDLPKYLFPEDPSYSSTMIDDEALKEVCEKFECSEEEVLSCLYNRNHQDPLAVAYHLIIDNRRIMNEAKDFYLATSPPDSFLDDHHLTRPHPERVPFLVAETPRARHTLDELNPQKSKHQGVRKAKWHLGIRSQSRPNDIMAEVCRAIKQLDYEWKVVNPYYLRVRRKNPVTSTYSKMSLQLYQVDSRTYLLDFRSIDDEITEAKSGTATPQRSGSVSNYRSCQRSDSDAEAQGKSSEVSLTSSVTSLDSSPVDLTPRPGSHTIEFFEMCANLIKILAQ
T2 sequence (Q9Y478 2-270 partner limits assumed): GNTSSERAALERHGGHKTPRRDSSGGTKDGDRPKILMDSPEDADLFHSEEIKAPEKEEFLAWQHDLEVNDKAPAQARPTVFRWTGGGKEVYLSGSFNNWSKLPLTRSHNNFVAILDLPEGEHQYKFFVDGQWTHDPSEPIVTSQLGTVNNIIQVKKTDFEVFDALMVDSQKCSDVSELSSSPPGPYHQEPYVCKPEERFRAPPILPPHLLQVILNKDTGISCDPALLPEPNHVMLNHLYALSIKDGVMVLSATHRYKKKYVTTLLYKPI
Sequence of Platelet-derived growth factor receptor alpha (Homo sapiens) (P16234 whole entry): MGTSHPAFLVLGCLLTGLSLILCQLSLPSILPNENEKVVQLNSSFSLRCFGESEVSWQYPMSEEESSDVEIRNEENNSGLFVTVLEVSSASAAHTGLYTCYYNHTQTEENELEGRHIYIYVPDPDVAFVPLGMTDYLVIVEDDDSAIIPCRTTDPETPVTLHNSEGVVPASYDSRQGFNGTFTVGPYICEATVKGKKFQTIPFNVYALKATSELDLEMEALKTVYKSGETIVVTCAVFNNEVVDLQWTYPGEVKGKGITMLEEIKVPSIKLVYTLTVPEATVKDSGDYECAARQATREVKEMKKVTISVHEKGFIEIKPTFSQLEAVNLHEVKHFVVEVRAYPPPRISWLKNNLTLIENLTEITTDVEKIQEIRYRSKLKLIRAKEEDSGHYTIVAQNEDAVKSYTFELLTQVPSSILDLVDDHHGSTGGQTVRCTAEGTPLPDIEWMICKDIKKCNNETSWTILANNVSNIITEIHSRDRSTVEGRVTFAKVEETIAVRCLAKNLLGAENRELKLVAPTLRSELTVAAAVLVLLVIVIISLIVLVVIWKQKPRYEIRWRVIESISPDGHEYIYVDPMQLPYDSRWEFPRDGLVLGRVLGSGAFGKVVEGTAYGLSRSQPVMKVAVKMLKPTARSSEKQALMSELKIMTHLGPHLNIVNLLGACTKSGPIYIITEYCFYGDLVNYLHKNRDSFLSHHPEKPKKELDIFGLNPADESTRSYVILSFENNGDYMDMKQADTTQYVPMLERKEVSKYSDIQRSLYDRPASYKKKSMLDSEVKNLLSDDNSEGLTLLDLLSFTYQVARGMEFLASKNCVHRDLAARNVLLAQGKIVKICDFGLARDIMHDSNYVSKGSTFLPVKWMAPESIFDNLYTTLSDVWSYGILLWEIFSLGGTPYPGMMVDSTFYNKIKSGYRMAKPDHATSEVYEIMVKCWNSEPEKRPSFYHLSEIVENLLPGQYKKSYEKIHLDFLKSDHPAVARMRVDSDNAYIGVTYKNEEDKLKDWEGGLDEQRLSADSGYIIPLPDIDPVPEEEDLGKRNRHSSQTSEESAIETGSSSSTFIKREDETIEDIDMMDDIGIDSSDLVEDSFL

Take `O=C(c1cc2cc(O)ccc2[nH]1)c1cc2cc(O)ccc2[nH]1`: the residual activity worked out at 58% in [1]; 111% in [2]; 16% in experiment [3]; 1% in [4]; 13% in experiment [5]; 3% in experiment [6]. For the same molecule, the residual activity in [7] is 65%; in [8] it was 20%; in [9], 46%; in [10] it was 6%; in experiment [11], 35%; in experiment [12], 6%. Moreover, the residual activity in experiment [13] came to 79%; in experiment [14] it was 23%; in [15], 74%.
With `O=C1NC(=O)C(c2cn(CCCn3ccnc3)c3ccccc23)=C1Nc1ccccc1`, the residual activity in experiment [1] stood at 65%; in experiment [2], 107%; in experiment [16], 103%; in experiment [3], 74%; in experiment [4], 32%; in experiment [5], 73%. Further, the residual activity in experiment [6] stood at 25%; in [8], 38%; in [17], 82%; in experiment [13], 39%; in experiment [14] it was 8%; in experiment [15] it was 69%. Besides, the residual activity was determined as 43% in experiment [18], 50% in [19] and 15% in [20].
In the case of `CCOC(=O)c1c(C)[nH]c(/C=C2\C(=O)Nc3ccccc32)c1C`, the residual activity was determined as 118% in [1]; 120% in [2]; 83% in experiment [16]; 80% in experiment [3]; 65% in experiment [4]; 85% in experiment [5]. Besides, the residual activity in experiment [6] amounted to 74%; in experiment [7], 88%; in [8] it was 85%; in experiment [9], 43%; in experiment [10], 45%; in [11], 90%. Moreover, the residual activity in experiment [12] worked out at 92%.
Consider `Nc1nc(Nc2ccc(S(N)(=O)=O)cc2)nn1C(=O)c1c(F)cccc1F`, for which the residual activity worked out at 38% in [1]; 100% in [2]; 47% in experiment [16]; 58% in [3]; 11% in experiment [4]; 47% in experiment [5]. In addition, the residual activity in experiment [6] came to 15%; in experiment [7] it was 4%; in experiment [8], 7%; in [17], 102%; in experiment [11] it was 108%; in [12], 82%. Further, the residual activity in [13] came to 68%; in experiment [14], 21%; in experiment [19] it was 110%.
As for `O=c1cc(N2CCOCC2)oc2c(-c3ccccc3)cccc12`, the residual activity in experiment [1] is 53%.
Take `Cn1c2ccccc2c2c3c(c4c5ccccc5n(CCC#N)c4c21)CNC3=O`: the residual activity in experiment [1] was found to be 4%; in experiment [2] it was 108%; in experiment [16] it was 64%; in [3] it was 22%; in experiment [4], 22%; in [5] it was 19%. The residual activity came to 16% in experiment [6]; 10% in experiment [7]; 6% in experiment [8]; 17% in experiment [17]; 98% in experiment [9]; 76% in [10]. For the same molecule, the residual activity in [13] and in [14] was 6% in each case.
As to `O=C(CCCc1ccc(-c2ccccc2F)cc1)Nc1ccc(O)cc1`, the residual activity amounted to 44% in [1]; 111% in experiment [2]; 94% in experiment [16]; 106% in experiment [3]; 89% in experiment [4]; 106% in experiment [5]. The residual activity was found to be 99% in [6]; 96% in experiment [7]; 78% in experiment [8]; 99% in [17]; 103% in experiment [9]; 102% in experiment [11]. For the same molecule, the residual activity in experiment [12] was determined as 125%; in experiment [13], 105%; in [14] it was 90%; in experiment [15], 107%; in [18], 128%; in experiment [19], 109%. Moreover, in [20], the residual activity amounted to 87%.
